Inconclusive results are not listed. Calls of active or inactive are those of the source. Unless noted, the call rests on the fitted dose curve; in most records, active means well fitted curve in the direction sought with a large enough effect in the repeat runs; inconclusive means weak or mixed curves; inactive means no such curve, though single readings can be large; an effect the other way counts as inactive or inconclusive.
Legend:
[1] = qHTS assay to identify small molecule agonists of H2AX (AID 1224845; active means well fitted activation curve with a large enough effect in the signal ratio in the repeat runs, not every such curve was filed as active; the % refers to the signal ratio)
Outline: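 Wild-type CHO-K1 cells, plated overnight, exposed 3hr at 37C to 15 concentrations (0.76% DMSO final). Lysed, then HTRF anti-pH2AX (S139) cryptate and anti-H2AX-d2 antibodies, 24 hr room temperature; 665/620 nm emission read.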

[2] = qHTS assay to identify small molecule agonists of the hypoxia (HIF-1) signaling pathway (AID 1224846; active means well fitted activation curve with a large enough effect in the signal ratio in the repeat runs, not every such curve was filed as active; the % refers to the signal ratio)
Outline: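 HRE-bla ME-180 beta-lactamase reporter cells in medium with 0.5% dialyzed FBS, pre-incubated 5 h then exposed to compounds 17 h at 37C, 5% CO2; reporter induction read with CCF4-AM FRET substrate.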

[3] = qHTS assay to identify small molecule agonists of H2AX - cell viability counter screen (AID 1224847; calls by dose curve; further: top concentration of the series differs between compounds; nearly all actives have a fitted effect of over 30% in size)
Outline: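 Viability of CHO-K1 (wild type) cells after 3 hr compound exposure was measured by CellTiter-Glo luminescence.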

[4] = qHTS RealTime-Glo MT Cell Viability Assay in HepG2 cells - 24 hour (AID 1224867); further: nearly all actives have a fitted effect of over 50% in size
Outline: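 Luminescence read-out: viable HepG2 cells reduce a prosubstrate to a NanoLuc substrate, giving a signal proportional to live cell number. Reads taken at 0, 8, 16, 24, 32 and 40 h of compound exposure at 37 C.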

[5] = qHTS RealTime-Glo MT Cell Viability Assay in HEK293 cells - 32 hour (AID 1224868); further: top concentration of the series differs between compounds; nearly all actives have a fitted effect of over 50% in size
Outline: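 Nonlytic real-time viability readout: viable cells convert prosubstrate to NanoLuc substrate, giving luminescence proportional to live cell number. HEK293, 600 cells/well, compound added after 5 h, continuous culture at 37 C.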

[6] = A CellTox Green Cytotoxicity Assay to monitor cytotoxicity in HEK293 cells - 0 hour (AID 1224869); further: nearly all actives have a fitted effect of over 50% in size
Outline: (§1)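 HEK293 cells, 600/well, were preincubated 5 hours and then exposed to compounds at 37 C for up to 40 hours. A cell-impermeant cyanine dye staining dead-cell DNA was read by fluorescence at 0, 8, 16, 24, 32 and 40 h time points.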

[7] = qHTS RealTime-Glo MT Cell Viability Assay in HepG2 cells - 40 hour (AID 1224870); further: nearly all actives have a fitted effect of over 50% in size
Outline: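 HepG2 cells (600/well) mixed with RealTime-Glo MT reagent, settled 5 h at 37 C/5% CO2 before compound addition. Nonlytic NanoLuc luminescence from viable-cell prosubstrate reduction read repeatedly during 40 h treatment at 37 C.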

[8] = A CellTox Green Cytotoxicity Assay to monitor cytotoxicity in HEK293 cells - 40 hour (AID 1224871); further: nearly all actives have a fitted effect of over 45% in size
Outline: as §1
On the % scale 0 is the no-effect control and ±100 the full control effect.

O=C(O)CC(=O)O
inactive: Potency [1] | outcome [2] | Potency [3] | Potency [4] | Potency [5] | Potency [6] | Potency [7] | Potency [8]

CC(C)(C)C1=CC(=O)C=C(C(C)(C)C)C1=O
inactive: Potency [1] | outcome [2] | Potency [3] | Potency [4] | Potency [5] | Potency [6] | Potency [7]

Cc1cn[nH]c1
inactive: Potency [1] | outcome [2] | Potency [3] | Potency [4] | Potency [5] | Potency [6] | Potency [7] | Potency [8]

CCCCCCS
inactive: Potency [1] | outcome [2] | Potency [3] | Potency [4] | Potency [5] | Potency [6] | Potency [7]

CCCCN(C)C
inactive: Potency [1] | outcome [2] | Potency [3] | Potency [4] | Potency [5] | Potency [6] | Potency [7]

Cc1c(C(=O)O)cccc1[N+](=O)[O-]
inactive: Potency [1] | outcome [2] | Potency [3] | Potency [4] | Potency [5] | Potency [6] | Potency [7] | Potency [8]

c1ccc2c(c1)CCC2
inactive: Potency [1] | outcome [2] | Potency [3] | Potency [4] | Potency [5] | Potency [6] | Potency [7] | Potency [8]

O=C=NCc1cccc(CN=C=O)c1
inactive: activation (H2AX phosphorylation) [1] -2.62% [at 31.6 µM] | activation [2] -0.762% [at 15.8 µM] | activity change, negative = cytotoxicity [3] 1.36% [at 31.6 µM] | activity change, negative = cytotoxicity [4] 1.03% [at 15.8 µM] | activity change, negative = cytotoxic [5] 6.09% [at 15.8 µM] | cytotoxicity [6] -8.38% [at 15.8 µM] | activity change, negative = cytotoxic [7] 0.58% [at 15.8 µM] | cytotoxicity increase [8] -14.1% [at 15.8 µM]

CC1CNCC(C)O1 (configuration not stated)
inactive: Potency [1] | outcome [2] | Potency [3] | Potency [4] | Potency [5] | Potency [6] | Potency [7] | Potency [8]

OCCCS
inactive: Potency [1] | outcome [2] | Potency [3] | Potency [4] | Potency [5] | Potency [6] | Potency [7]

CCCCCCCCC(C)=O
inactive: Potency [1] | outcome [2] | Potency [3] | Potency [4] | Potency [5] | Potency [6]

O=S(O)O
inactive: activation (H2AX phosphorylation) [1] -2.47% [at 31.6 µM] | activation [2] -0.609% [at 15.8 µM] | activity change, negative = cytotoxicity [3] 3.26% [at 31.6 µM] | activity change, negative = cytotoxicity [4] 3.99% [at 15.8 µM] | activity change, negative = cytotoxic [5] 13.4% [at 15.8 µM] | cytotoxicity [6] -3.65% [at 15.8 µM] | activity change, negative = cytotoxic [7] -0.0421% [at 15.8 µM] | cytotoxicity increase [8] -2.31% [at 15.8 µM]

CCC(=O)OCCc1ccccc1
inactive: Potency [1] | outcome [2] | Potency [3] | Potency [4] | Potency [5] | Potency [6] | Potency [7] | Potency [8]

CCCC(C)CCC(C)=O (configuration not stated)
inactive: Potency [1] | outcome [2] | Potency [3] | Potency [4] | Potency [5] | Potency [6] | Potency [7] | Potency [8]

COC(=O)CC#N
inactive: Potency [1] | outcome [2] | Potency [3] | Potency [4] | Potency [5] | Potency [6] | Potency [7]

C=CC(C)C#N (configuration not stated)
inactive: Potency [1] | outcome [2] | Potency [3] | Potency [4] | Potency [5] | Potency [6] | Potency [7]

CCOC(=O)CN
inactive: Potency [1] | outcome [2] | Potency [3] | Potency [4] | Potency [5] | Potency [6] | Potency [7] | Potency [8]

CN(C)CCN1CCOCC1
inactive: Potency [1] | outcome [2] | Potency [3] | Potency [4] | Potency [5] | Potency [6] | Potency [7] | Potency [8]

O=C(O)CCCCCCC(=O)O
inactive: Potency [1] | outcome [2] | Potency [3] | Potency [4] | Potency [5] | Potency [6] | Potency [7] | Potency [8]

CCc1cccc(C)c1
inactive: Potency [1] | outcome [2] | Potency [3] | Potency [4] | Potency [5] | Potency [6] | Potency [7] | Potency [8]

Cc1cccc(Br)c1
inactive: Potency [1] | outcome [2] | Potency [3] | Potency [4] | Potency [5] | Potency [6] | Potency [7] | Potency [8]

O=Cc1ccc(F)cc1
inactive: Potency [1] | outcome [2] | Potency [3] | Potency [4] | Potency [5] | Potency [6] | Potency [7] | Potency [8]

CC1(C)C(=O)N(CO)C(=O)N1CO
inactive: Potency [1] | outcome [2] | Potency [3] | Potency [4] | Potency [5] | Potency [6] | Potency [7]

CCCCCCCCCCCCCc1ccccc1
inactive: Potency [1] | outcome [2] | Potency [3] | Potency [4] | Potency [5] | Potency [6] | Potency [7] | Potency [8]

CC(C)=CC1CC(C)CCO1 (configuration not stated)
inactive: Potency [1] | outcome [2] | Potency [3] | Potency [4] | Potency [5] | Potency [6] | Potency [7]

O=CC1CC1
inactive: Potency [1] | outcome [2] | Potency [3] | Potency [4] | Potency [5] | Potency [6] | Potency [7]

COc1cccc(O)c1
inactive: Potency [1] | outcome [2] | Potency [3] | Potency [4] | Potency [5] | Potency [6] | Potency [7]

CCCCCCCC(C)=O
inactive: Potency [1] | outcome [2] | Potency [3] | Potency [4] | Potency [5] | Potency [6] | Potency [7]

CC(C)=CCCC(C)CCOC(=O)C(C)C (configuration not stated)
inactive: Potency [1] | outcome [2] | Potency [3] | Potency [4] | Potency [5] | Potency [6] | Potency [7] | Potency [8]

Cc1cc(C)c(C=O)c(C)c1
inactive: Potency [1] | outcome [2] | Potency [3] | Potency [4] | Potency [5] | Potency [6] | Potency [7] | Potency [8]
